Sampled rows, rich in hits. Any-hit rate of the full collection: about 6.2%.
KB-V1 MDR tox: qHTS assay for MDR1-selective chemotherapeutics: Primary screen using the drug-selected MDR subline cells KB-V1; Potency, µM (titrated, usually from 46.1 µM), hits mostly cytotoxic; 400,000 tested, 3.4% active; KB-V1 MDR cells viability, CellTiter-Glo, 72 h; AID 1347076, 2019; further: on the % scale 0 is the no-effect control and ±100 the full control effect; nearly all actives have a fitted effect of over 60% in size
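Readout: CellTiter-Glo luminescence, 10 min after addition. Cells: KB-V1 MDR subline, 72 h at 37 degrees C with compound. Analysis: corrected, normalized data fitted to concentration-effect curves.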
HT1080 IDH1KD tx: qHTS for induction of synthetic lethality in tumor cells producing 2HG: qHTS for the HT-1080-IDH1KD cell line | 360,000 tested, 2% active | HT-1080 IDH1 knockdown viability, ATP luminescence, 48 h | Potency, µM (doses to about 46.1 µM), for inactives: at the highest dose activity, negative = toxicity, hits mostly cytotoxic;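 further: 0% = DMSO wells and -100% = cell-free medium wells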
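Knockdown cells (IDH1KD HT-1080) received compounds 2 h after plating at 750 cells/well and were kept 48 h at 37 °C in 5% FBS RPMI. A CellTiter-Glo luminescence read gave % activity for curve fitting.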
ATXN2 expr inh: Primary qHTS for Inhibitors of ATXN expression; 360,000 tested, 0.72% active; Potency, µM (titrated, usually from 57 µM), for inactives: top-dose activity change, negative = inhibition, most hits filed as inhibitors; HEK-293 ATXN2-luciferase reporter, luminescence, 24 h; further: on the % scale 0 is the no-effect control and ±100 the full control effect; nearly all actives have a fitted effect of over 55% in size
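ATXN2-luciferase reporter cells (luciferase flanked by upstream and downstream ATXN2 gene portions) were treated 24 h at 37 °C with compounds at up to 57 uM. SteadyGlo luminescence gave expression; GF-AFC fluorescence gave viability.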
KB-3-1 tox: qHTS assay for MDR1-selective chemotherapeutics: Primary screen using the parental adenocarcinoma cell KB-3-1. KB-3-1 viability, CellTiter-Glo ATP luminescence, 72 h. Potency, µM (doses to about 46.1 µM), most hits filed as cytotoxic. 400,000 tested, 1.4% active. AID 1347075, 2019; further: on the % scale 0 is the no-effect control and ±100 the full control effect; nearly all actives have a fitted effect of over 60% in size
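Cytotoxicity in the drug-sensitive parental line KB-3-1 was scored as loss of CellTiter-Glo luminescence following 72 h incubation with compound. Values come from curve fitting of normalized concentration-response data.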
S2 tox: Viability Counterscreen for Primary qHTS for Inhibitors of ATXN expression; 400,000 tested, 0.49% active; Potency, µM (highest dose often 56.7 µM), usual class: cytotoxic; S2 cells (HEK-293 line with an ATXN2-luciferase reporter) viability, CellTiter-Fluor protease fluorescence, 24 h; AID 651635, 2014; further: nearly all actives have a fitted effect of over 40% in size
HT1080-NT tox: qHTS for induction of synthetic lethality in tumor cells producing 2HG: qHTS for the HT-1080-NT fibrosarcoma cell line; HT-1080-NT fibrosarcoma viability, CellTiter-Glo ATP luminescence, 48 h; Potency, µM (top dose mostly 46.1 µM), for the others: top-dose activity, negative = less viability, hits mostly cytotoxic; 360,000 tested, 1.6% active; AID 686970, 2013;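 further: NT is the 2HG producing partner of a matched IDH1 knockdown line; 0% = DMSO-treated cells and -100% = media-only wells without cells; nearly all actives have a fitted effect of over 55% in size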
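Read-out is CellTiter-Glo luminescence after 10 minutes at room temperature, following 48 hours' compound treatment of HT-1080-NT cells (750 cells/well, RPMI, 5% FBS, 37 degrees C).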
* = called active by the depositor; i = inactive; ? = inconclusive; · = not tested or not shown; [ ] = dose if it differs, or a comment. The call rests on the fitted dose curve; in most records, active means well fitted curve in the direction sought with a large enough effect; inconclusive means small, poorly fitted or top-dose-only effect, or another doubt; inactive means no such curve, though single readings can be large; an effect the other way counts as inactive or inconclusive. Potency means the concentration at half of the fitted maximal effect.

SMILES	KB-V1 MDR tox	HT1080 IDH1KD tx	ATXN2 expr inh	KB-3-1 tox	S2 tox	HT1080-NT tox
O=C(Nc1nccs1)C1Cc2ccccc2CN1S(=O)(=O)c1ccc(F)cc1 (stereo unspecified)	i	-6.3%	0.9%	i	i	1.5%
CCc1ccc2oc(C(=O)NCc3ccccc3)cc(=O)c2c1	i	·	-14.4%	i	i	·
O=S(=O)(NCc1c(Cl)cccc1Oc1ccccc1)c1ccc(F)cc1	i	3.0%	·	16.4µM*	i	-2.3%
O=C(N/N=C/c1ccccc1O)C1SCCCS1	i	16.4µM*	?	?	i	?
CC(OC(=O)C1CCCCC1)c1nc2ccccc2[nH]1 (stereo unspecified)	20.6µM*	3.9%	-6.1%	i	i	-0.9%
CCc1ccc(C(=O)c2cn(CC(=O)Nc3cc(OC)ccc3OC)c3ccc(Cl)cc3c2=O)cc1	i	·	-2.4%	i	i	·
O=[N+]([O-])c1ccc(/C=[N+](\[O-])[C@@H]2CCCC[C@@H]2/[N+]([O-])=C/c2ccc([N+](=O)[O-])o2)o1	20.6µM*	-1.6%	?	?	·	-19.8%
COc1ccccc1C(=O)N[C@@H]1c2ccccc2C2(CCN(Cc3c(O)cccc3OC)CC2)[C@H]1O	·	·	·	·	i	·
Cc1ccccc1-c1nc2c(c(SCc3cccc(Cl)c3)n1)Cc1c(CO)cnc(C)c1O2	i	·	1.0%	i	i	·
COc1ccc2c(c1)CCC2=O	i	·	·	i	·	·
COc1ccc(NC(=O)c2cccc(-c3ccc(O)cc3)c2)cn1	i	2.06µM*	-6.6%	?	?	?
O=[N+]([O-])c1cc(Cl)c(O)c2ncccc12	i	?	20µM*	7.31µM*	?	-25.8%
COc1cccc(NC(=O)CSC2=Nc3ccccc3C3=NC(CC(=O)NCc4ccc5c(c4)OCO5)C(=O)N23)c1 (stereo unspecified)	i	·	-0.9%	i	i	·
Cc1ccc(C)c(NC(=O)CCn2nc(C)c3c(C)n(-c4ccccc4)nc3c2=O)c1	?	·	-12.0%	i	i	·
COc1ccc(Cl)cc1NC(=O)CN1c2ccccc2S(=O)(=O)c2ccccc21	i	·	10.5%	i	i	·
Cc1cccc2c(=O)cc(CSc3ccccc3NC(=O)c3cccc(Cl)c3)[nH]c12	i	·	-7.7%	i	31.6µM*	·
COCc1c(C#N)c(NCCc2ccccc2)nc(C)c1[N+](=O)[O-]	i	-1.5%	7.3%	?	i	-7.0%
O=C1NC[C@H](CCCCN2C[C@H](Cc3ccccc3)N(CC3CCCCC3)C(=O)C2=O)N(CC2CCCCC2)C1=O	i	?	-22.2%	i	14.1µM*	13.1%
Cc1cc(C)cc(NC(=O)CSc2nc3nc(C)cc(C)n3n2)c1	18.4µM*	1.2%	2.7%	i	i	-2.1%
Nc1c(S(=O)(=O)c2ccccc2)c2nc3ccccc3nc2n1CCN1CCOCC1	i	6.9%	·	i	i	-5.1%
N=C1C(c2nc(-c3ccc(Cl)cc3)cs2)=C(O)CN1CCCN1CCOCC1	i	?	-4.8%	i	i	23.1µM*
C[C@H]1C[C@@H]2[C@@H]([C@@H](O)C[C@@]3(C)[C@H]2CC[C@]3(O)C(=O)CO)[C@@]2(C)C=CC(=O)C=C12	·	·	-3.2%	·	i	·
CCc1nnc2c(Nc3ccc(Br)c(C)c3)nc3ccccc3n12	i	·	3.3%	i	i	·
COc1ccc(C(O)c2nccc3cc(OC)c(OC)cc23)cc1OC (stereo unspecified)	8.2µM*	-13.5%	0.6%	?	i	-12.6%
CCOc1ccc(Br)cc1C1=CC(=O)C[C@H](c2ccc(OC)cc2)C1	16.4µM*	5.8µM*	-5.2%	5.8µM*	i	?
SMILES	KB-V1 MDR tox	HT1080 IDH1KD tx	ATXN2 expr inh	KB-3-1 tox	S2 tox	HT1080-NT tox
CC(=O)Nc1ccc(C(=O)OCc2ccc(Br)cc2)cc1	18.4µM*	-0.4%	2.8%	i	i	-6.0%
O=C1c2ccccc2-c2onc3ccc(NCc4ccco4)c1c23	10.3µM*	?	?	i	14.1µM*	-21.0%
CC1(C(=O)Nc2cccc(C#N)c2)CCN1C(=O)Cc1ccc(-c2ccccc2)cc1 (stereo unspecified)	i	?	?	i	?	?
COc1ccc(-c2nnc(SCC(=O)Nc3ccccc3OC)o2)cc1	i	?	35.2%	i	i	?
Cc1nnc(NC(=O)c2sc3nc(-c4cccs4)cc(C(F)(F)F)c3c2N)s1	13µM*	-4.6%	-9.0%	i	?	-22.9%
CCOC(=O)C(=O)Nc1ccc(S(=O)(=O)Nc2nccs2)cc1	?	8.6%	-2.2%	i	i	-0.2%
COc1cccc2cc(-c3nc(Nc4cccc(C)c4)sc3C)c(=O)oc12	i	·	3.4%	i	i	·
CN1CCN(S(=O)(=O)c2cccc(C(=O)N(Cc3nnc(-c4ccccc4Cl)o3)C3CC3)c2)CC1	?	-1.0%	1.5%	i	i	2.2%
CNc1oc(-c2cccs2)nc1S(=O)(=O)c1ccccc1	?	-2.2%	-0.2%	i	i	-7.4%
Cc1nn(-c2ccccc2)nc1C(=O)c1c(C)[nH]n(-c2ccccc2)c1=O	20.6µM*	4.6%	?	16.4µM*	i	1.7%
CC(=O)Nc1ccc(-c2ccnc3c2CC(C)(C(=O)Nc2ccc(F)c(Cl)c2)O3)cc1 (stereo unspecified)	?	?	?	i	?	?
Cc1ccc(S(=O)(=O)N2CCN(C(=O)c3ccc(N4CCC(C)CC4)c([N+](=O)[O-])c3)CC2)cc1	18.4µM*	-3.7%	-16.7%	i	?	1.8%
Cc1cccc(Cn2c(COc3ccccc3)nc3ccccc32)c1	?	·	0.2%	i	?	·
O=C(N/N=C/c1ccc2c(c1)OCO2)c1cc(-c2ccc(F)cc2)nc2ccccc12	8.2µM*	?	30.1%	?	?	?
COc1ccc(-c2cc(C(=O)N3CC4(C)CC3CC(C)(C)C4)no2)cc1OC (stereo unspecified)	20.6µM*	-2.0%	-10.8%	i	i	7.5%

Screening results (PubChem BioAssay)
